Results: PubChem BioAssay AID720650 (Broad Institute, 2013)
Active and inactive are the calls of the source. How the calls were made is not given here.

Assay: C difficile toxins, biochemical counterscreen, UDPG substrate absence, confirmatory dose response (AID 720650)
Details: series mostly up to 19.5 µM; activity change, negative = inhibition: at the top concentration

| Structure (SMILES) | activity change, negative = inhibition | AC50 |
| --- | --- | --- |
| Cc1cc(C)c(S(=O)(=O)N2CCCCC2C(=O)O)c(C)c1 (centres undefined) | -14% (inactive) | – |
| O=C(OCC(=O)N1CCCCC1)c1ccccc1SCC(=O)N1CCCCC1 | -4.44% (inactive) | – |
| Cc1ccc(CSc2nc3nc(C)cc(C)c3c(=O)[nH]2)cc1 | -3.21% (inactive) | – |
| Oc1ccc(Nc2nc(Cl)nc(NCc3ccco3)n2)cc1 | -15.3% (inactive) | – |
| CNc1cncc(-c2ccc(O)cc2)n1 | – | 11.7 µM (active) |
| Cc1ccc(/C=C/c2onc(C)c2S(=O)(=O)N2CCC(C(=O)NC(C)(C)C)CC2)cc1 | -0.872% (inactive) | – |
| CN(C)CCNc1cccc2sc3ccc(O)cc3c(=O)c12 | – | 4.36 µM (active) |
| COc1ccc(C(=O)Nc2cc(Cl)ccc2C(=O)O)cc1 | – | 10.4 µM (active) |
| CN1CCN(CC(=O)Nc2cc(N(C)C)nc3ccccc23)CC1 | 8.85% (inactive) | – |
| CCOc1ccccc1-n1c(C)nc2cc(C(=O)O)ccc21 | 7.93% (inactive) | – |
| Cc1cnc(C(=O)OCC(=O)Nc2ccc(OCc3ccccc3)cc2)cn1 | 11.9% (inactive) | – |
| CC(C)=CCOc1c2occc2cc2ccc(=O)oc12 | – | > 39 µM (inactive) |
| Cc1cc(-c2ccc(NS(=O)(=O)c3ccccc3)c(C)c2)ccc1NS(=O)(=O)c1ccccc1 | -6.17% (inactive) | – |
| C[C@H]1CN([C@@H](C)CO)C(=O)c2c(c3ccccc3n2C)-c2ccccc2CO[C@H]1CN(C)C | 7.48% (inactive) | – |
| CC(C)OC(=O)C(=O)NNc1ccccc1 | – | 1.35 µM (active) |
| O=C(CSc1cccc2cccnc12)N/N=C/c1ccc(F)cc1 | -15.4% (inactive) | – |
| O=S(=O)(Oc1ccccc1-c1ccccc1)c1ccccc1 | -15.6% (inactive) | – |
| COc1ccc(C(=O)NC(C(=O)NCc2ccccc2OC)C(C)C)cc1 (centres undefined) | -8.6% (inactive) | – |
| CCCNC(=O)N1CC[C@@H]2[C@@H](CO)N(C)c3ccc(-c4ccccc4)cc3[C@@H]21 | – | 3.93 µM (active) |
| COc1ccc(NC2CCCN(C(=O)CN3CCOC3=O)C2)cc1OC (centres undefined) | -10.4% (inactive) | – |

| Structure (SMILES) | activity change, negative = inhibition | AC50 |
| --- | --- | --- |
| CC1=NCCc2c1[nH]c1cc(O)ccc21 | – | 21.9 µM (active) |
| O=C(C[n+]1ccccc1)N/N=C/c1ccc(O)cc1 | – | 20.2 µM (active) |
| O=C(CSc1ccc2nnc(-c3ccc(F)cc3)n2n1)N1CCOCC1 | -21.2% (inactive) | – |
| Cn1cc(S(=O)(=O)CC(=O)N2CCCc3ccccc32)c2ccccc21 | -8.72% (inactive) | – |
| NS(=O)(=O)c1cccc(NC(=O)c2ccc(NS(=O)(=O)c3cccc([N+](=O)[O-])c3)cc2)c1 | 20.8% (inactive) | – |
| COc1cc(/C=C/c2sc3ccccc3[n+]2CCCS(=O)(=O)[O-])ccc1O | -2.25% (inactive) | – |
| COc1ccc(C2=NS(=O)(=O)N(C)C(C(=O)NC(C)c3ccccc3)=C2)cc1OC (centres undefined) | -14% (inactive) | – |
| CCc1ccc(NC(=O)c2cc(C)on2)cc1 | -14.7% (inactive) | – |
| CCc1ccccc1NC(=S)N(Cc1ccc(C(=O)O)cc1)Cc1ccc(OC)c(OC)c1 | -12.3% (inactive) | – |
| O=C(Cc1coc2cc(O)ccc12)NNC(=O)c1cccs1 | – | > 39 µM (inactive) |
| CNC(=O)C1CCN(S(=O)(=O)c2c(C)noc2/C=C/c2cccc(C)c2)CC1 | -11.4% (inactive) | – |
| CCc1cc(-c2n[nH]c(C)c2-c2nc(C)cs2)c(O)cc1OC | – | > 39 µM (inactive) |
| Nc1ccc2nc(-c3cccs3)[nH]c2c1 | – | 11 µM (active) |
| Cc1ccc(S(=O)(=O)N2CCC(C(=O)OCC(=O)NCCc3ccccc3)CC2)cc1C | 6.81% (inactive) | – |
| Oc1ccc(NC(=S)Nc2ccccc2)cc1 | – | 18.6 µM (active) |
| CC1(C)Cc2nc(Cl)c(C#N)cc2CO1 | – | > 39 µM (inactive) |
| COc1ccccc1Oc1cn[nH]c1-c1ccc(O)cc1O | – | 11.6 µM (active) |
| Cc1ccc(S(=O)(=O)N2CC(CBr)=CCC2c2ccccc2)cc1 (centres undefined) | – | 13.9 µM (active) |
| CC(C)NC(=O)N1CC[C@@H]2[C@H]1c1cc(-c3ccc(F)cc3)ccc1N(C)[C@H]2CO | – | 6.96 µM (active) |
